Shown are actives, neighbours in structure and some others; about 7.6% of the full set was active somewhere.
Gal4-VP16 FLuc: inhibits Gal4-VP16 luciferase reporter, ROR gamma counter-screen. actives 3.5% (n = 310,000). Drosophila S2 Gal4-VP16 UAS-luciferase, luminescence, 20 h. Potency, µM (top dose mostly 53.6 µM), without a hit: at the top dose activity, negative = inhibition, hits mostly inhibitors;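 also: Gal4-VP16 expression switched on by copper sulfate through the metallothionein promoter; potency is read from the fitted curve at half-maximal effect; % is scaled to controls: 0 for no effect and ±100 for the full control effect; nearly all actives have a fitted effect of over 50% in size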
BRCA1 expr up: BRCA1 expression activation | MCF7-BRCA1-FFLuc reporter, luminescence, 48 h; response scale: scaled: vehicle 0%, 10 µM genistein 100% | Potency, µM (titrated, usually from 46.1 µM), without a hit: at the highest dose activation, actives largely listed as activators | actives 1.1% (n = 380,000); also: potency is read from the fitted curve at half-maximal effect; nearly all actives have a fitted effect of over 80% in size
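Compounds are tested at multiple concentrations on MCF7 BRCA1-luciferase reporter cells seeded at 2000 per well; after 48 h, a single luminescence end-point is taken and curves fitted to the normalized data.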
p53 reactivation: restores transcriptional activity of mutant p53; Potency, µM (titrated, usually from 92.2 µM), without a hit: at the top dose activity change, positive = activation, hits mostly activators; actives 0.063% (n = 320,000); H1299 p53-A138V BP100-luciferase reporter, luminescence, 24 h; also: potency is read from the fitted curve at half-maximal effect; % of control where 0% means no effect; nearly all actives have a fitted effect of over 45% in size
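H1299 (p53-null), stable ts p53-A138V + BP100-Luc; 1000 cells/well, Opti-MEM/10% FBS; cpd 4 pt, 1:5; 24 h, 37 deg C, 5% CO2; detection reagent 10 min RT; luminescence.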
RORgamma inh: ROR gamma (mouse) transcription inhibition; Potency, µM (top dose mostly 53.6 µM), without a hit: at the top dose activity change, negative = inhibition, actives largely listed as inhibitors; Drosophila S2 Gal4-RORgamma UAS-luciferase reporter, 20 h; P51450; actives 5.4% (n = 310,000); AID 2551; also: potency is read from the fitted curve at half-maximal effect; % is scaled to controls: 0 for no effect and ±100 for the full control effect; nearly all actives have a fitted effect of over 60% in size
Target sequence (P51450 whole entry, looked up, the tested form may be a part): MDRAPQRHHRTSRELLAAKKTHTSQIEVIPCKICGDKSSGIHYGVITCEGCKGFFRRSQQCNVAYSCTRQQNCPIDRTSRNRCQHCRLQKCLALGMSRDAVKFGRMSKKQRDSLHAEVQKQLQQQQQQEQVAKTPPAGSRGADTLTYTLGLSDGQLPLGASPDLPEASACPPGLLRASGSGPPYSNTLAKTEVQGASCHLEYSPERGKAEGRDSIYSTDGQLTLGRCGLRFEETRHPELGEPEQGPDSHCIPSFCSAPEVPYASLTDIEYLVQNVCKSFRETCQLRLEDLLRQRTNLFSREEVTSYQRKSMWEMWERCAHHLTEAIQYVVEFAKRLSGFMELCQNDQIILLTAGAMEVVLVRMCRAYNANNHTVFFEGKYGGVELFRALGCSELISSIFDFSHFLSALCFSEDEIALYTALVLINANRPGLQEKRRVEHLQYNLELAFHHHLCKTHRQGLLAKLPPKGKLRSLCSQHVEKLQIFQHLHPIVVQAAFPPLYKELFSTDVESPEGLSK
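Using a luciferase readout, inhibitors were identified by reduced reporter activity in Drosophila cells coexpressing a copper-inducible Gal4–ROR gamma fusion and UAS-driven Photinus luciferase, incubated 20 hr after 700 uM copper sulfate.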
ELG1 DNA repair: inhibitors of ELG1-dependent DNA repair in HEK293T cells. HEK293T ELG1-luciferase reporter, luminescence, 16 h; DNA damage induced by 5-fluorouridine. Potency, µM (series often up to 46.1 µM), for inactives: at the top dose activity change, negative = inhibition, hits mostly inhibitors. actives 2.3% (n = 330,000); also: potency is read from the fitted curve at half-maximal effect; % is scaled to controls: 0 for no effect and ±100 for the full control effect; nearly all actives have a fitted effect of over 55% in size
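Quantitative HTS, concentration-response format. 2,000 cells/well co-treated with 5-fluorouridine and compound, 16 hr in 5% CO2 at 37 °C; ONE-Glo luminescence read after 30 min.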
Giardia kill: kills Giardia lamblia. activity change, % at 7.66 µM, hits read low. AID 540267. actives 0.15% (n = 340,000). Giardia lamblia trophozoite viability; in the data active = activity change below about -80%; inconclusive = between about -30% and that limit;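 also: parasites exposed to compound for two days anaerobically before the ATP read; % is scaled to controls: 0 for no effect and ±100 for the full control effect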
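ATP-content bioluminescence gauges trophozoite survival. Cells (100/well) receive compound and incubate anaerobically for 48 hrs at 37 deg C; detection reagent follows for 15-30 min at room temperature.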
An asterisk follows results filed as active; ? = inconclusive; · = no result shown; [ ] = another dose, or the depositor's remark. Unless noted, calls follow the shape of the dose curve; as a rule, active = well fitted curve in the direction sought with a large enough effect; inconclusive = small, poorly fitted or top-dose-only effect, or another doubt; inactive = no such curve, though single readings can be large; an effect the other way counts as inactive or inconclusive.

SMILES	Gal4-VP16 FLuc	BRCA1 expr up	p53 reactivation	RORgamma inh	ELG1 DNA repair	Giardia kill
COc1cccc(-c2nnc(NC(=O)c3cccs3)s2)c1	4%	4µM*	7%	-32%	?	-1
CC(C)CN(C(=O)COC(=O)c1ccc(Br)cc1)c1c(N)n(Cc2ccccc2)c(=O)[nH]c1=O	·	-14%	-10%	·	-13%	4
O=S(=O)(Nc1ccc2nc(C(F)(F)F)[nH]c2c1)c1ccccc1	-12%	-58%	-2%	?	10µM*	5
C=CCOn1c(C)c(C(C)=O)c2c3nonc3ccc21	0%	-18%	-5%	0%	10µM*	4
COc1ccc(C(C)(O)c2nc(-c3ccc(N(C)C)cc3)cs2)cc1 (configuration not stated)	·	8%	·	·	·	·
O=C(N/N=C/C=C/c1ccccc1[N+](=O)[O-])c1cc(-c2cccnc2)nc2ccccc12	5.6µM*	-46%	19%	7.1µM*	16µM*	2
CC1=NN(C(=O)CCc2ccc3c(c2)OCO3)C(O)(C(F)(F)F)C1 (configuration not stated)	2.2µM*	-18%	-2%	4.5µM*	-5%	1
COc1cccc(NC(=O)C2(C)CCN2Cc2ccc3ccccc3c2)c1 (configuration not stated)	·	0%	·	·	·	·
Cc1cc(C)c(S(=O)(=O)N2C[C@H]3CON(C)[C@H]3C[C@H]2c2ccc(N3CCCCC3)cc2)c(C)c1	·	6%	·	·	·	·
O=C(CN1CCC(NC(=O)Nc2ccc(F)cc2)CC1)Nc1ccccc1[N+](=O)[O-]	24%	-38%	-2%	25%	18µM*	7
COC(=O)c1ccc(CSc2ccc3nnc(-c4ccccn4)n3n2)o1	?	3%	-1%	11µM*	2%	-3
Cc1ccc(S(=O)(=O)NC2=C(N3CCN(c4ccccc4F)CC3)C(=O)c3ccccc3C2=O)cc1	-9%	-47%	1%	11%	-2%	-19
CCCCNCc1nc2ccccc2c(=O)[nH]1	?	21%	12%	10µM*	14%	6
COc1ccc(NC(=O)c2cc3c(C)nn(-c4ccccc4)c3s2)c(OC)c1	·	6%	·	·	·	·
Cc1nnc(NC(=O)c2ccc(S(=O)(=O)N3CCCCCC3)cc2)o1	1.3µM*	-18%	-4%	0.71µM*	-11%	2
COC(=O)c1sc(N)c(C(=O)OC)c1COC(=O)CCNS(=O)(=O)c1ccc(C)cc1	-5%	-42%	1%	18%	10µM*	3
CC(C)CNC(=O)CSc1ccc(Cl)cc1	3%	63%	10%	-5%	?	14
N#Cc1ccccc1NC(=O)CSC1=Nc2ccccc2C2CC=NN12 (configuration not stated)	?	-4%	-2%	11µM*	?	5
Cc1ccc(C(=O)N/N=C/c2ccc([N+](=O)[O-])s2)cc1	1.3µM*	-82%	-12%	0.71µM*	-23%	-93*
COc1ccc2c(c1)CCC/C2=N\NC(=O)c1ccoc1C	?	43%	15%	40µM*	?	-16
Cc1ccc(S(=O)(=O)N2CCCCC2)cc1NC(=O)c1ccco1	·	-13%	·	·	·	·
Cc1nnc(NC(=O)c2sc3nc(-c4cccs4)cc(C(F)(F)F)c3c2N)s1	?	-71%	-4%	4µM*	?	-10
CCCCCSc1nc(N2CCOCC2)c2c(c1C#N)CC(C)(C)OC2	-12%	-8%	-4%	-15%	-29%	20
COC(=O)c1ccc(-c2nc(-c3cccs3)no2)cc1	?	-14%	38%	-36%	?	9
CCOc1cc(C(=O)OC(C)C(=O)Nc2ccccc2OC)ccc1OCC(=O)N1CCOCC1 (configuration not stated)	·	-7%	·	·	·	-23
SMILES	Gal4-VP16 FLuc	BRCA1 expr up	p53 reactivation	RORgamma inh	ELG1 DNA repair	Giardia kill
O=C(CC(Nc1ccc(Cl)cc1Cl)C(=O)O)c1ccccc1 (configuration not stated)	?	-14%	22%	13µM*	?	-13
COc1ccc(CNC(=O)CCC(=O)c2ccccc2)cc1	·	-1%	3%	·	8%	-11
CCN(CC)c1ccc(/C=N/NC(=O)c2ccco2)cc1	?	-34%	?	14µM*	?	-21
CC(C)(C)OC(=O)CNC(=O)c1[nH]cnc1C(=O)NCC(=O)OCc1ccccc1	6%	3%	·	?	?	26
Cc1ccc2nc(NC(=S)NC(=O)c3ccco3)sc2c1	3.5µM*	18%	?	0.28µM*	?	?
COc1cc(/C=N/NC(=O)C(=O)NCc2ccco2)cc(Br)c1O	-5%	0%	-3%	5%	3%	-4
O=C(COC(=O)/C=C/c1ccc(OC(F)F)cc1)NC1CCCC1	·	-4%	-5%	·	19%	3
C/C(Cc1ccccc1)=N\NC(=O)CNC(=O)c1ccc(F)cc1	-5%	10%	12%	4%	?	-2
CCN(CC)CCNC(=O)c1ccc(N2CCCCC2)c(NS(=O)(=O)c2ccc(C)cc2)c1	7%[0.365 µM]	-52%	?	-43%	20%	3
C=CCN(CC=C)S(=O)(=O)c1ccc(NC(=S)NC(=O)Cc2ccc(OC)cc2)cc1	?	-16%	2%	7.1µM*	?	-8
COc1cccc(C(C[N+](=O)[O-])c2c(C)[nH]n(-c3ccccc3)c2=O)c1 (configuration not stated)	7.9µM*	-2%	-42%	?	?	2
CCOc1ccc(N(CC(=O)NC2CCCC2)C(=O)Cn2nnc(-c3ccc(C)o3)n2)cc1	14%	-15%	-6%	6%	-1%	-9
CCOC(=O)C1CCN(S(=O)(=O)c2ccc(-c3nc4ccccc4s3)s2)CC1	-2%	49%	?	-19%	?	2
Cc1cc(C(=O)NCCN2CCN(c3cccc(Cl)c3)CC2)n(-c2ccccc2)n1	-7%	-51%	5%	-1%	8.2µM*	0
CCc1nc2ccc(C(=O)N3CCN(S(=O)(=O)CC)CC3)cn2c1N(C)C(=O)C1CCCCC1	·	-3%	·	·	·	·
Cc1ccc(C2NNC(=O)C2NC(=O)c2ccccc2)cc1 (configuration not stated)	17%	11µM*	0%	?	?	-9
O=C(CCC(=O)Nc1ccccc1)N/N=C/c1ccc2c(c1)OCO2	2%	?	?	15%	?	-20
c1nc(N2CCC3(CC2)OCCO3)c2c3c(sc2n1)CCCC3	-1%	-13%	-7%	-24%	-22%	-17

Bioassay records as filed in PubChem BioAssay.
